# ZTA DNA inh – blocks Epstein-Barr virus ZTA, an EBNA-1 counter-screen; ZTA-DNA binding, fluorescence polarization; 0.15% of 320,000 active; P03206; AID 2234; inhibition, % at 11 µM; in the data active = inhibition above about 33%
# Target sequence (P03206 whole entry, looked up): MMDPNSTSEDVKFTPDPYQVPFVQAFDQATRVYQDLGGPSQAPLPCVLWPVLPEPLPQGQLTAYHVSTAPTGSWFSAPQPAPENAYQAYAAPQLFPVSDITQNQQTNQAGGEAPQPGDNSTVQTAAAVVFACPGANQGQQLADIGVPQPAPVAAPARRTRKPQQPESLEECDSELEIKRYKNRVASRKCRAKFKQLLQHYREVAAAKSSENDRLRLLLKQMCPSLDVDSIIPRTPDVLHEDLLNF
# dFosB act – enhances mouse delta FosB homodimer DNA binding; P13346; AID 493131; purified delta FosB, TAMRA-CDK5 oligo fluorescence polarization; percent of positive-control signal above neutral wells; activation, % at 25 µM; 0.99% of 340,000 active;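 active = mean activation above about 17%, with every replicate also reaching it, limit read from the data, passing the limit was not always enough; inconclusive = only one of the two conditions met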
# Target sequence (P13346 whole entry, looked up): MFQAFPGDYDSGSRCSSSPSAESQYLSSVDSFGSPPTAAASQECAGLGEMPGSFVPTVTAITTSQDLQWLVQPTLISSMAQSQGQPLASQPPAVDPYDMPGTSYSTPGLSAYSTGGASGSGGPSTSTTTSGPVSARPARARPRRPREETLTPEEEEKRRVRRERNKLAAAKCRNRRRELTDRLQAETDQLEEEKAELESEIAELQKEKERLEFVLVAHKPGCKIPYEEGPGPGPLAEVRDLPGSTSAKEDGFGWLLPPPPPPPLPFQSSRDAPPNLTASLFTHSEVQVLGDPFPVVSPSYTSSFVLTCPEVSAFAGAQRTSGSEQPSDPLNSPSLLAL
# EBNA-1 inh – blocks EBNA-1 binding to DNA; inhibition, % at 14.8 µM; 0.34% of 300,000 active; AID 1950; EBNA-1 DNA binding, fluorescence polarization; in the data active = inhibition above about 28%
# PolyA inh – yeast polyadenylation inhibition | S. cerevisiae SKY197-pL101 polyadenylation reporter, beta-gal luminescence; efflux-impaired pdr1/pdr3 knockout yeast; score 100 = 6 SD above DMSO | 0.02% of 300,000 active | AID 1875 | activity score, % at 12 µM;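 active = lowest replicate activity score at least 50, where 100 means six control SD above control mean; inconclusive = lowest score under 50 but half or more replicates reach 50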;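 also: yeast exposed to compound for 9 h at 30 °C; higher score means more reporter readthrough which indicates perturbed polyadenylation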
# NLRP3 yeast inh – NALP3 inhibition in yeast; 0.39% of 330,000 active; AID 2825; inhibition, % at 10 µM; Yeast reconstituted NLRP3/ASC/caspase-1, beta-gal luminescence, 24 h;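 active = inhibition of 50% or more; inactive = inhibition below 50%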;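 also: plate controls were induced DMSO wells for no effect and uninduced yeast grown without galactose for full effect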
# NALP1 inh – NALP1 inhibition; S. cerevisiae NALP1/ASC/caspase-1 growth, X-gal OD620, 72 h; 0.61% of 280,000 active; inhibition, % at 10 µM; in the data active = inhibition mostly above about 24%, no sharp cut-off; inactive = mostly below about 32%
# Starred values were filed as active, the others as inactive; ? = inconclusive; . = no result shown; + = active, no number; ! = not confirmed by another sample. An excerpt weighted towards active compounds, which were near 2.2% of everything screened.
SMILES,ZTA DNA inh,dFosB act,EBNA-1 inh,PolyA inh,NLRP3 yeast inh,NALP1 inh
CC(=O)c1cc2c(cc1NC(=O)c1ccccc1C)OCO2,2,.,9,-10,28,8
COc1ccccc1CC(=O)Nc1ccccc1O,1,-3,2,11,11,3
COc1cc(C=Nc2cccc(C)c2)c(O)c([N+](=O)[O-])c1,5,-2,-9,-16,7,49*
Cc1cccc(NC(=S)NC(=O)c2ccco2)c1C,12,1,-1,-2,12,-3
CCC(C)OC(=O)c1[nH]c2c(c1C)C(=O)CC(c1ccc(N(C)C)cc1)C2 (centres undefined),-12,29*,2,-8,5,.
Cc1cc(N/N=C/c2ccc(Cl)cc2)nc(NCc2ccccc2)n1,-8,53*,5,-7,21,47
O=C(CCN1C(=O)/C(=C/c2ccccc2Cl)SC1=S)NNC(=O)c1cccnc1,-1,2,-1,22,2,-8
CC(=O)c1cc(-c2ccccc2)n(CC(=O)NC2CCCC2)c1C,-4,-6,-2,14,-9,0
CN(C(=O)c1cccc(NC(=O)Cc2cccc(NC(=O)C3CCCN(C(=O)C4CCC4)C3)c2)c1)C1CCC1 (centres undefined),.,-12,.,.,.,.
CC(=O)Nc1ccc(NC(=O)c2cccc(-c3cc4ccccc4oc3=O)c2)cc1,4,5,1,-7,1,9
Cc1ccc(NC2=C(NC(=O)c3ccccc3)C(=O)c3ccccc3C2=O)cc1Cl,-4,1,2,-4,49,65*
O=C(Nc1ccccc1)c1nnsc1S(=O)c1ccc(Cl)cc1 (centres undefined),-10,-6,3,-44,41,-1
COc1ccc(CCN(C)C2CC(=O)N(c3ccccc3)C2=O)cc1OC (centres undefined),11,3,1,12,4,56*
COC(=O)c1ccc(C(=O)Nc2ccc3nc(-c4ccncc4)[nH]c3c2)cc1,1,44*,-10,-2,0,5
Cc1ccc(-c2cc(N)n(-c3ccc(C)cc3)n2)cc1,11,-14,7,1,29,8
CC(C)c1ccccc1OCC(=O)NN1C(=O)c2ccccc2C1=O,-8,-14,-6,-26,-1,42*
Cc1occc1-c1nnc(SCC(=O)NC2CCC(C)CC2)o1 (centres undefined),-12,1,.,.,16,.
CCCOc1ccc(-c2c(C(=O)N/N=C/c3ccsc3)nnn2-c2nonc2N)cc1,1,20*,12,-21,3,13
O=C(NCCc1ccccc1)C(=O)Nc1ccc([N+](=O)[O-])cc1,1,0,-3,8,2,30*
CCOc1cccc2sc(=NC(=O)c3ccco3)n(CC(=O)OC)c12,4,-13,-19,-10,4,24
CC(C)C[C@@H](CO)NS(=O)(=O)c1c(F)cccc1F,.,-5,.,.,.,.
CC(=O)Nc1ccc(NC(=O)C(Sc2ccccc2)c2ccccc2)cc1 (centres undefined),12,-1,4,14,-3,6
CCCn1c(SC(C)C(=O)NC2CCCC2)n[nH]c1=O (centres undefined),.,3,.,.,13,.
N/C(=N\N=Cc1ccc2c(c1)OCO2)NN=Cc1ccc2c(c1)OCO2,.,42*,.,.,.,.
O=C(NCCCN1CCCCCC1)c1ccc(CS(=O)(=O)Cc2ccccc2F)o1,.,7,.,.,.,9
SMILES,ZTA DNA inh,dFosB act,EBNA-1 inh,PolyA inh,NLRP3 yeast inh,NALP1 inh
CCn1c(SCC(=O)NC2CC2)nnc1-c1ccc(C)cc1,10,-3,-1,30,11,2
CC(C)CC1Nc2ncnc(N3CCN(c4ccccc4)CC3)c2N(Cc2ccc(Br)cc2)C1=O (centres undefined),13,0,5,1,19,.
CC(=O)Nc1ccc(NC(=O)CSc2nnc(-c3ccco3)o2)cc1,-6,-1,2,-10,4,2
Cc1nc2c(Br)c3nc(C(F)(F)F)[nH]c3c(Br)c2[nH]1,-4,-9,-2,12,7,48*
COc1ccccc1NC(=O)CSC1CC(=O)N(c2ccc3c(c2)OCO3)C1=O (centres undefined),-10,2,-8,5,25,31*
N=c1n(CC(=O)c2ccc([N+](=O)[O-])cc2)c2ccccc2n1Cc1ccc(Cl)cc1,-17,?,-6,-26,10,64*
Clc1cccc2c1Sc1ccccc1CC2N1CCNCC1 (centres undefined),-5,-49,-6,4,13,74*
CCOC(=O)/C=C/C(=O)Nc1nccs1,-25,1,-4,-5,18,46*
Cc1noc(C)c1C(=O)Nc1nc(-c2cccs2)cs1,-8,-4,.,.,39,.
CCN(CC)C(=O)c1sc(NC(=O)Cc2ccc(OC)cc2)c(C#N)c1C,-3,-5,1,-15,3,43*
O=C(O)C1CC=CCC1C(=O)N1CCN(c2nc(-c3ccccc3)c3ccccc3n2)CC1 (centres undefined),-23,-4,10,-2,19,5
O=C(/C=C/c1ccco1)Nc1ccc(N2CCCC2)cc1,12,41*,-3,15,39,39
Cc1ccc2nnnc(-c3ccccc3)c2c1,35*,-7,38*,-11,-6,26
Cc1ccc(/C=C/C2=Cc3c(sc(NC(=O)CSc4n[nH]c(N)n4)c3C#N)C(C)(C)C2)o1,7,.,49*,-4,-4,2
COc1cccc(CNC(=O)CN2c3cccc4cccc(c34)S2(=O)=O)c1,-17,-16,-6,-5,12,.
Cc1ccccc1CNC(=O)CCn1nc(C)c2c(C)n(-c3ccccc3)nc2c1=O,2,-5,9,5,13,22
Nc1cccc(N=[N+]([O-])c2cccc(N)c2)c1,.,-4,.,.,.,.
O=C(CN1CCN(C(=O)c2ccc(-c3nc4ccccc4s3)o2)CC1)Nc1ccc(F)cc1,-3,-30,.,.,17,.
CCN(CC)CCOC(=O)c1ccc(N/C=C(/C#N)c2nc(-c3cc4ccccc4oc3=O)cs2)cc1,.,39*,.,16,10,14
COc1cccc(NC(=S)Nc2cc(C(=O)O)ccc2N2CC3CC(C2)c2cccc(=O)n2C3)c1 (centres undefined),-10,-6,-5,-24,6,-2
Cc1ccc(NC(=O)/C(Cl)=C/c2ccccc2)cc1C,10,5,2,-9,36,37*
O=C(c1nc2n(n1)C(c1ccc(Cl)cc1)C=C(c1ccccc1)N2)N1CCOCC1 (centres undefined),-7,-21,5,3,-23,31*
CCc1ccc(Nc2n[n+](-c3ccccc3)c(-c3ccc(N(CC)CC)cc3)s2)cc1,-10,75*,-6,20,21,36
COc1ccc(S(=O)(=O)N2C(=O)/C(=C3\SC(N)=NC3=O)c3ccccc32)cc1,7,24*,10,8,13,0
CCCc1cc(=O)[nH]c(SCC(=O)Nc2ccc(C)cc2)n1,0,4,-2,10,13,19
CCC(=O)N1CCN(c2ccc(NC(=O)c3ccc(N4CCOCC4)c([N+](=O)[O-])c3)cc2)CC1,-15,-4,12,-9,25,38*

# Assay outcomes from PubChem BioAssay.
